Source: PubChem BioAssay AID1347165 (National Center for Advancing Translational Sciences (NCATS), 2019)
“And” between values parts separate entries of the source, which are not always exact repeats. Equal entries are not always repeated. The whole screen tested about 220,000 compounds, of which about 5,700 (2.6%) were called active. Roughly 18% stayed inconclusive and do not appear here. Calls come from the whole dose curve; as a rule, active = well fitted inhibition curve with a large enough effect; inconclusive = small, poorly fitted or top-dose-only effect; inactive = no such curve, though single readings can be large or run the other way. Shown is part of a subset that was picked to be rich in actives.

Each compound was assayed against Lysine-specific demethylase 5B (Homo sapiens) (UniProt Q9UGL1) (assay: Primary screen for KDM5B Histone Demethylases FDH-coupled qHTS). Conditions: FDH-coupled NADH fluorescence (FDH is formaldehyde dehydrogenase); series mostly up to 57.7 µM.
Sequence of Lysine-specific demethylase 5B (Homo sapiens) (Q9UGL1 whole entry, looked up, the tested form may be a part): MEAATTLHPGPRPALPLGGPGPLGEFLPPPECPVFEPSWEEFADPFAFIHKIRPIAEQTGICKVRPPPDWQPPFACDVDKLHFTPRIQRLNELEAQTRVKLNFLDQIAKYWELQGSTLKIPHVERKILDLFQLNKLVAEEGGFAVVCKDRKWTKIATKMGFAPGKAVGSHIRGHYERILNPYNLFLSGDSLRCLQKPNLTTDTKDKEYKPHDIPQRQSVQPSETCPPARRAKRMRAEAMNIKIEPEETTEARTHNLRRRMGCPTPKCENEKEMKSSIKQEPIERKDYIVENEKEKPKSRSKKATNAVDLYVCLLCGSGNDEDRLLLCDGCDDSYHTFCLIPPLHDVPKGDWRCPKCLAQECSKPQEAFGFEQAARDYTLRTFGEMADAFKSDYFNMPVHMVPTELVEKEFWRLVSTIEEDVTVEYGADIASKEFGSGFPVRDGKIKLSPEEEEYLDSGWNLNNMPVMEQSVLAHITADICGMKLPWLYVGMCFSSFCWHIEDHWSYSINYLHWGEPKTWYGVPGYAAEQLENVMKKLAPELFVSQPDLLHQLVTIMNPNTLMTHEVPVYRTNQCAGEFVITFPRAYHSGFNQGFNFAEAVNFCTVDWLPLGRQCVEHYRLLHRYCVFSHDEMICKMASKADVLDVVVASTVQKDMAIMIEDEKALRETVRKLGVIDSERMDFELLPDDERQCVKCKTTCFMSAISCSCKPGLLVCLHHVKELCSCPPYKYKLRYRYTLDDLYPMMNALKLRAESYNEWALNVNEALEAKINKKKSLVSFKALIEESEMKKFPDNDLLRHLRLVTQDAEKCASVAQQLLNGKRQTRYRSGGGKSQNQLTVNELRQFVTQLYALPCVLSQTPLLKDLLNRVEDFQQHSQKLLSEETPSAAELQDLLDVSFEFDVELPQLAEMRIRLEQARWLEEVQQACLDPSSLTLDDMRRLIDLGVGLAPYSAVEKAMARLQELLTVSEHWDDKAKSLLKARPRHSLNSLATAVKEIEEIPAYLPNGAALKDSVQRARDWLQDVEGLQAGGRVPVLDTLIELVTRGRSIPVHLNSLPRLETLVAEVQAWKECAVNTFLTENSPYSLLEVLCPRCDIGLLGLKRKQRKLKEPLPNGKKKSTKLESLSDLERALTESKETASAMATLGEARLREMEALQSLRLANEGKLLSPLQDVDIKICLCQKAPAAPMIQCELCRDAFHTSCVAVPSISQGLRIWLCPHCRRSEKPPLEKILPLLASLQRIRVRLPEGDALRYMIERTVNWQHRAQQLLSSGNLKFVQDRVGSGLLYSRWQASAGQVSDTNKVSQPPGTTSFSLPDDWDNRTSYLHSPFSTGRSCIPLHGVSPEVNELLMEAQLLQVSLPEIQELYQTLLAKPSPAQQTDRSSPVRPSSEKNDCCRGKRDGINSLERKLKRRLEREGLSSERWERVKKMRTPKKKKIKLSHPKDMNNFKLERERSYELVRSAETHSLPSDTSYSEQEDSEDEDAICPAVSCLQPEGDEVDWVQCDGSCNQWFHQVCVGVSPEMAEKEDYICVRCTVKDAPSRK
In short: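 Inhibition is measured as reduced NADH fluorescence generation from FDH coupling to formaldehyde release. Truncated KDM5BΔAP at 200 nM final acts on H3K4me3 peptide (12.5 µM in substrate mix) in pH 7.5 HEPES buffer with Tween-20, 30 min, room temperature.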
Note: nearly all actives have a fitted effect of over 70% in size.
Potency is the fitted concentration of half-maximal effect.

Potency, active:
Cc1cccc(C)c1-c1nc(C(=O)N2CCN(c3ncccn3)CC2)n2ccccc12 31.6 µM and 28.2 µM
O=C(NCCCn1ccnc1)c1ccc(-c2ncc3cnc(-c4cccc(F)c4)cn23)cc1 17.8 µM
CC(C)CNc1ccc2nnc(-c3ccccn3)n2n1 31.6 µM
O=C(Nc1cccc(C(F)(F)F)c1)O[C@@H]1CO[C@H]2[C@@H]1OC[C@@H]2Nc1nccc(-c2ccc3c(c2)OCO3)n1 31.6 µM
COc1ccc(F)cc1-c1ncc2c(n1)OCCN(CC1CC1)C2=O 35.5 µM
CC(C)(C)c1ccc(C(=O)Nc2nc3c(s2)C[C@@H]2[C@](C)(CO)[C@H](O)CC[C@@]2(C)[C@@H]3CC(=O)NCc2cccs2)cc1 14.1 µM

Potency, inactive:
CCN1C(=O)C2CC3(CCN(C(=O)c4nccn4C)CC3)CN2C1=O (stereo unspecified)
COc1ccc(-c2ccc3ncc(Nc4ccc(C(F)(F)F)cc4)n3n2)cn1
O=C(CCNC(=O)c1cnccn1)Nc1ccccc1Cc1ccccc1
Cc1cc(C)c(-c2cc(C(=O)Nc3ccccc3C(F)(F)F)[nH]n2)c(O)c1
CC(=O)Nc1cccc(C(=O)N2CCC3(CC2)NC(=O)N(c2cccc(Cl)c2)N3)c1
O=C(N[C@@H]1CCOC[C@H]1Oc1ccccn1)c1cc(C2CC2)no1
N#Cc1cc2c(nc1SCC(=O)NCCc1ccccc1)CCCC2
CC(C)n1cnnc1CC1CCN(C(=O)CCCc2ccccc2)C1 (stereo unspecified)
CCOC(=O)c1c(C)[nH]c(C)c1S(=O)(=O)N(C)CC(=O)Nc1cc(C)cc(C)c1
O=C(Nc1ccccc1C(F)(F)F)N1CCC(N2CCN(Cc3ccccn3)C(=O)C2=O)CC1
Cc1cccc(C)c1NC(=O)CSc1nc2c(cc1C#N)CCCC2
S=C(NCCc1ccc(Cl)cc1)Nc1ccc(Oc2ccccc2)cc1
NC(=O)c1cccc(-c2ncc3c(n2)OCCN(c2cccc(C(F)(F)F)c2)C3=O)c1
CCn1cc(C(=O)N2C[C@@H](COCC3CC3)[C@H](c3ccccn3)C2)cn1
CC(C)OCCC(=O)N1CCCC(CN2CCN(c3ccccn3)CC2)C1 (stereo unspecified)
CCOc1ccc(C2C(C#N)=C(N)N(N(C)C)C3=C2C(=O)CCC3)cc1 (stereo unspecified)
Cc1ncsc1C(=O)NCc1ccc(N2CCCCCC2)nc1
COCCCNS(=O)(=O)c1cccc(S(=O)(=O)c2cccc(S(=O)(=O)NCCCOC)c2)c1
CC(C)NC(=O)C1(CCO)CC12CCOCC2 (stereo unspecified)
Cc1nn(C)c2nc(OC(C)C(=O)Nc3ccccc3F)cc(-c3ccccc3)c12 (stereo unspecified)
